Source: ChEMBL document CHEMBL1961873, “Compounds: GSK PKIS; Assays: Nanosyn kinase panel” (2012)

Key:
[1] = molecular target: Tyrosine-protein kinase SYK (Homo sapiens) (UniProt P43405); settings: at 1 µM
[2] = molecular target: T1, Tyrosine-protein kinase Tec (Homo sapiens) (UniProt P42680); settings: at 0.1 µM
T1 sequence (whole entry): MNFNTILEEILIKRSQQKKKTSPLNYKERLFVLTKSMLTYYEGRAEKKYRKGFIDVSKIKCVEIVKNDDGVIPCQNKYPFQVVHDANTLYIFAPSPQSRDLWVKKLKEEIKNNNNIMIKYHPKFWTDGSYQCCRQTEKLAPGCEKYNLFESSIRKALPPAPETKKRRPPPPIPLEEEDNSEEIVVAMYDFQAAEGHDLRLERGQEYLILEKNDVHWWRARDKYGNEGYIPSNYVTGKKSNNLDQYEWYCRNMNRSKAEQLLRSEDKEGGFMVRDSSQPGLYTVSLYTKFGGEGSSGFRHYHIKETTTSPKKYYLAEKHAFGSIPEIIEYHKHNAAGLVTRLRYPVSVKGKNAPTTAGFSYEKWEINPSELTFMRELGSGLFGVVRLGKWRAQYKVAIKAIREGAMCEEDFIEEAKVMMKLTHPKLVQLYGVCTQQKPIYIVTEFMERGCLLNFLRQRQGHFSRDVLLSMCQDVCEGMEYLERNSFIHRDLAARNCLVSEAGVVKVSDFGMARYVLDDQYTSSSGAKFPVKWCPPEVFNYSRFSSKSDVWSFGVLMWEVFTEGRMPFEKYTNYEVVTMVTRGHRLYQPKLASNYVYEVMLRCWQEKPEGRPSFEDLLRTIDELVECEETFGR

[3] = molecular target: T1, Tyrosine-protein kinase Tec (Homo sapiens); settings: at 1 µM
[4] = molecular target: Angiopoietin-1 receptor (Homo sapiens) (UniProt Q02763); settings: at 0.1 µM
[5] = molecular target: Angiopoietin-1 receptor (Homo sapiens) (UniProt Q02763); settings: at 1 µM
[6] = molecular target: T2, Non-receptor tyrosine-protein kinase TNK1 (Homo sapiens) (UniProt Q13470); settings: at 0.1 µM
T2 sequence (whole entry): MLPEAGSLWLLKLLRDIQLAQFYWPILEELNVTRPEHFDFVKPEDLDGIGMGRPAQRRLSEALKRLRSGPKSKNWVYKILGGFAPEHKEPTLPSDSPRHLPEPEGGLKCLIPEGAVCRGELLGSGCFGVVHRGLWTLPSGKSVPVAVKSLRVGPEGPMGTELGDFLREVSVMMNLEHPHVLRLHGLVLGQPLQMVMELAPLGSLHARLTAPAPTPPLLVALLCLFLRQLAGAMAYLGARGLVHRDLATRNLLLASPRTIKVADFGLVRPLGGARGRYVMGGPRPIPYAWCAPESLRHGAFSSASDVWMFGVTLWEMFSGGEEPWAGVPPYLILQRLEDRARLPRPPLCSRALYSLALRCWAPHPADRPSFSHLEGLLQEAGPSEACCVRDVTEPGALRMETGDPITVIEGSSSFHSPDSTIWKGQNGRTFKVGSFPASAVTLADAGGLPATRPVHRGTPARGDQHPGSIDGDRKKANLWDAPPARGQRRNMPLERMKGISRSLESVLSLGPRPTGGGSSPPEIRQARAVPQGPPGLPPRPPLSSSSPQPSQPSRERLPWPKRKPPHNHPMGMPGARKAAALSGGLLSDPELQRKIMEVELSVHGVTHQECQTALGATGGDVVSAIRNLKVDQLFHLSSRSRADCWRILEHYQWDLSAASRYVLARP

[7] = molecular target: T2, Non-receptor tyrosine-protein kinase TNK1 (Homo sapiens); settings: at 1 µM
[8] = molecular target: Activated CDC42 kinase 1 (Homo sapiens) (UniProt Q07912); settings: at 0.1 µM
[9] = molecular target: Activated CDC42 kinase 1 (Homo sapiens) (UniProt Q07912); settings: at 1 µM
[10] = molecular target: High affinity nerve growth factor receptor (Homo sapiens) (UniProt P04629); settings: at 0.1 µM
[11] = molecular target: High affinity nerve growth factor receptor (Homo sapiens) (UniProt P04629); settings: at 1 µM
[12] = molecular target: BDNF/NT-3 growth factors receptor (Homo sapiens) (UniProt Q16620); settings: at 0.1 µM
[13] = molecular target: BDNF/NT-3 growth factors receptor (Homo sapiens) (UniProt Q16620); settings: at 1 µM
[14] = molecular target: NT-3 growth factor receptor (Homo sapiens) (UniProt Q16288); settings: at 0.1 µM
[15] = molecular target: NT-3 growth factor receptor (Homo sapiens) (UniProt Q16288); settings: at 1 µM
[16] = molecular target: T3, Tyrosine-protein kinase TXK (Homo sapiens) (UniProt P42681); settings: at 0.1 µM
T3 sequence (whole entry): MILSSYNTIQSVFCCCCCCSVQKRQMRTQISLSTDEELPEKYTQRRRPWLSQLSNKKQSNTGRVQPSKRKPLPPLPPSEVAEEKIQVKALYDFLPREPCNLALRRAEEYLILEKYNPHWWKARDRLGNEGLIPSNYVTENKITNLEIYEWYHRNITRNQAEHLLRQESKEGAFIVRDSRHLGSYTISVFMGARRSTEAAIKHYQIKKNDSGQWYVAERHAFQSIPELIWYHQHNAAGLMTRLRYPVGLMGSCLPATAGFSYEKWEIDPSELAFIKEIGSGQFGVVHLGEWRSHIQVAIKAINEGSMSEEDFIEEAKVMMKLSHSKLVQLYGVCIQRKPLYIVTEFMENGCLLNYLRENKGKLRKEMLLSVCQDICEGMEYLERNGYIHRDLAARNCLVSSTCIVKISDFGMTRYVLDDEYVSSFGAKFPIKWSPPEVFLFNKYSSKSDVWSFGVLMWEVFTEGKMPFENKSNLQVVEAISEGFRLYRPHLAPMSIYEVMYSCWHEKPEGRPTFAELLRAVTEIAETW

[17] = molecular target: T3, Tyrosine-protein kinase TXK (Homo sapiens); settings: at 1 µM
[18] = molecular target: Non-receptor tyrosine-protein kinase TYK2 (Homo sapiens) (UniProt P29597); settings: at 0.1 µM;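 also: each value is a mean of the inhibition readings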
[19] = molecular target: T4, Dual specificity protein kinase TTK (Homo sapiens) (UniProt P33981); settings: at 1 µM;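 also: reported figures are mean TTK inhibition at 1 µM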
T4 sequence (whole entry): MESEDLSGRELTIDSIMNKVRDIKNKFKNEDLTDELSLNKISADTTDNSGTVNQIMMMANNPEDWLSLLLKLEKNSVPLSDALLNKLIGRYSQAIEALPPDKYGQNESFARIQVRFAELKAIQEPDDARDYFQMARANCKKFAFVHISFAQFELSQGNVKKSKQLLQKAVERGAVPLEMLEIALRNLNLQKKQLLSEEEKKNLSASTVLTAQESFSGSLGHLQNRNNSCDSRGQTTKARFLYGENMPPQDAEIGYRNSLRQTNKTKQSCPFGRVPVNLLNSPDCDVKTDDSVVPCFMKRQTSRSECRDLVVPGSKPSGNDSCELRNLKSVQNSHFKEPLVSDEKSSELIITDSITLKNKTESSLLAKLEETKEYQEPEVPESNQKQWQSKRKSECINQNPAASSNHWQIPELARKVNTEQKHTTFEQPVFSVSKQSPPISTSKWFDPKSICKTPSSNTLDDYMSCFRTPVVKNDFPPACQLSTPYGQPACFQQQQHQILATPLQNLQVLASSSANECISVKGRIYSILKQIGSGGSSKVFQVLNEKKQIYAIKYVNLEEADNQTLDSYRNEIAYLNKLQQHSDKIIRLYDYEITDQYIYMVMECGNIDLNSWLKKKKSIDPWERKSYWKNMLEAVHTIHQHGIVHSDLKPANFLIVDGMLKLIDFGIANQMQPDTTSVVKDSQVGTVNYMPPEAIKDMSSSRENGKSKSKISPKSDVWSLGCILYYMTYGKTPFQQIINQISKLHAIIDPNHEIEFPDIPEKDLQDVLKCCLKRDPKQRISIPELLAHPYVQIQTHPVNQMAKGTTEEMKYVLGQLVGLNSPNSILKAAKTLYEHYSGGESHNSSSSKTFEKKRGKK

[20] = molecular target: T5, Aurora kinase A (Homo sapiens) (UniProt O14965); settings: at 0.1 µM;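 also: each reported value is a mean percent inhibition of Aurora-A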
T5 sequence (whole entry): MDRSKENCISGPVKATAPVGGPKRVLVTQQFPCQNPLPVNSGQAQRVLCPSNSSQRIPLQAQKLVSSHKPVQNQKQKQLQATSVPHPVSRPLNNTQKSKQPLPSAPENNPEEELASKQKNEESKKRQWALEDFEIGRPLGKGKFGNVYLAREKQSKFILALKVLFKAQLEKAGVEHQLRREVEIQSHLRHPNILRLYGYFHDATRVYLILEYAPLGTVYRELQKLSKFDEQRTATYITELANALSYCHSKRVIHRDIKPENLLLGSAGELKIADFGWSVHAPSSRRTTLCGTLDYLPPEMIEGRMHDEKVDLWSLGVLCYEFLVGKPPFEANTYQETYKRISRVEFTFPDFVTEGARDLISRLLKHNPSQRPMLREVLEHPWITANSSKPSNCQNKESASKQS

Chain of High affinity nerve growth factor receptor (Homo sapiens) (P04629 33-796 limits assumed): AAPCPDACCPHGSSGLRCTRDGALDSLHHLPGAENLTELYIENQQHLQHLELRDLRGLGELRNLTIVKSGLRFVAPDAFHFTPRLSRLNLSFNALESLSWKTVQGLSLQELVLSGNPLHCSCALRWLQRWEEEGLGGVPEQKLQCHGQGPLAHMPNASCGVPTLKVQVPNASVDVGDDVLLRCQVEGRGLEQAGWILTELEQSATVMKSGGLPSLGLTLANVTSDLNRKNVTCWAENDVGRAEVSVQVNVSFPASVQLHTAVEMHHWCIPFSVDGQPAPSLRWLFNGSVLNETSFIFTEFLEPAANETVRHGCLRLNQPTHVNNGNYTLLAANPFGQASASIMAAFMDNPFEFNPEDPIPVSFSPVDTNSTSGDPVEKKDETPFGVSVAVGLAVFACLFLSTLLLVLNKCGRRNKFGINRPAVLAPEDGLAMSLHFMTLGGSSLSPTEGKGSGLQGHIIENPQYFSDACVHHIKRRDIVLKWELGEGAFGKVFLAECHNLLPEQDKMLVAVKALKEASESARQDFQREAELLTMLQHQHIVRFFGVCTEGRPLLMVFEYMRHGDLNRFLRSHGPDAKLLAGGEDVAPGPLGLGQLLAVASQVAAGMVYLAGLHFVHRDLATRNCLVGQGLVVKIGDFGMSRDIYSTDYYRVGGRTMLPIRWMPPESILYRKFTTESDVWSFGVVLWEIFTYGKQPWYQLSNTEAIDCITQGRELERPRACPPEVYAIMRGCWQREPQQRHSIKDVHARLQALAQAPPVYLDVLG
Chain of NT-3 growth factor receptor (Homo sapiens) (Q16288 32-839 limits assumed): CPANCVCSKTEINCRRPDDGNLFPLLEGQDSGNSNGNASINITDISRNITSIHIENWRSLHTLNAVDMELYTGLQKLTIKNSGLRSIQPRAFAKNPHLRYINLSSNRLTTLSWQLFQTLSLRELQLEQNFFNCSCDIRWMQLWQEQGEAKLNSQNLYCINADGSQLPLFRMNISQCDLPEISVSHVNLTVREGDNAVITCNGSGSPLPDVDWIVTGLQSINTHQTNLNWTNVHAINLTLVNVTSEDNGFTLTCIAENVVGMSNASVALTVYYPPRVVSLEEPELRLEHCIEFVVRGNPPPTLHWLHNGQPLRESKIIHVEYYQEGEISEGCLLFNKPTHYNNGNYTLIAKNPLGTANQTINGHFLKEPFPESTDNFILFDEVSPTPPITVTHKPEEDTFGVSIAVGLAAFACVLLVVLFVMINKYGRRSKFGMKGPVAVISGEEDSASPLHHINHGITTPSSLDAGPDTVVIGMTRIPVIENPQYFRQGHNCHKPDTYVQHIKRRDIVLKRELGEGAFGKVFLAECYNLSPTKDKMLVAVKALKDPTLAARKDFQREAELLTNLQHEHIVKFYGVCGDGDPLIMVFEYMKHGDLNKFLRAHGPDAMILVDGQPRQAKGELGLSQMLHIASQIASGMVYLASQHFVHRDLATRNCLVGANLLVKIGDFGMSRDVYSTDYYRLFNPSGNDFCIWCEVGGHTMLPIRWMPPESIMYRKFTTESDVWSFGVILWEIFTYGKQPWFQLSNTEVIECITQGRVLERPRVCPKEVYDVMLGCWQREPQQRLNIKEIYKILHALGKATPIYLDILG
Chain of Angiopoietin-1 receptor (Homo sapiens) (Q02763 whole entry): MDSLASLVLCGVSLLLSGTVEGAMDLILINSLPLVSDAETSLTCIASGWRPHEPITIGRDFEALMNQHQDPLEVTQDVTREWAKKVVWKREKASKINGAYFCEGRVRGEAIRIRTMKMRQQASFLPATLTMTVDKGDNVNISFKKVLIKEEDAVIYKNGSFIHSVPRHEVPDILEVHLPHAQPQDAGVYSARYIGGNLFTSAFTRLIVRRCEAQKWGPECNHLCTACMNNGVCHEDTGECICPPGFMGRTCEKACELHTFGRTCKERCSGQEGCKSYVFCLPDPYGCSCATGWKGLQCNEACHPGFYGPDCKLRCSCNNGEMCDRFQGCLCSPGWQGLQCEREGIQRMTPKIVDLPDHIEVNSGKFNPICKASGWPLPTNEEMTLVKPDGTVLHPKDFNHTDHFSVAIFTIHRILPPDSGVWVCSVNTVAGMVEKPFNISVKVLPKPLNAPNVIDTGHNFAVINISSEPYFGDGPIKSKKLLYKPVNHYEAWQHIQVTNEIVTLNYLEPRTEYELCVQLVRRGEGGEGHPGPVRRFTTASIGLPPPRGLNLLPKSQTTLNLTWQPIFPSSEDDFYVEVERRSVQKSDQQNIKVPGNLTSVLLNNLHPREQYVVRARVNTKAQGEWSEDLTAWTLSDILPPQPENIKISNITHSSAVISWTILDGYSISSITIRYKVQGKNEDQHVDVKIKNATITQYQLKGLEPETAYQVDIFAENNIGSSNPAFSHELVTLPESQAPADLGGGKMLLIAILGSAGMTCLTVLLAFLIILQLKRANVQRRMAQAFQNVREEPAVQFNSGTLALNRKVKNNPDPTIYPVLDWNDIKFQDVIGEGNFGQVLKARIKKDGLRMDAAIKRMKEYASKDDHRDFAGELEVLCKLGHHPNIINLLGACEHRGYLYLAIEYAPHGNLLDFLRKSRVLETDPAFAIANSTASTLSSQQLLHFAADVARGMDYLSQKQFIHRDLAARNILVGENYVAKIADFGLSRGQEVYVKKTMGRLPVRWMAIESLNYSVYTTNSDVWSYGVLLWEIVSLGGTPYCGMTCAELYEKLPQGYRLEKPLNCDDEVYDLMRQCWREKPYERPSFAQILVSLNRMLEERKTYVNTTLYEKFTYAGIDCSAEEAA
Chain of BDNF/NT-3 growth factors receptor (Homo sapiens) (Q16620 32-822 limits assumed): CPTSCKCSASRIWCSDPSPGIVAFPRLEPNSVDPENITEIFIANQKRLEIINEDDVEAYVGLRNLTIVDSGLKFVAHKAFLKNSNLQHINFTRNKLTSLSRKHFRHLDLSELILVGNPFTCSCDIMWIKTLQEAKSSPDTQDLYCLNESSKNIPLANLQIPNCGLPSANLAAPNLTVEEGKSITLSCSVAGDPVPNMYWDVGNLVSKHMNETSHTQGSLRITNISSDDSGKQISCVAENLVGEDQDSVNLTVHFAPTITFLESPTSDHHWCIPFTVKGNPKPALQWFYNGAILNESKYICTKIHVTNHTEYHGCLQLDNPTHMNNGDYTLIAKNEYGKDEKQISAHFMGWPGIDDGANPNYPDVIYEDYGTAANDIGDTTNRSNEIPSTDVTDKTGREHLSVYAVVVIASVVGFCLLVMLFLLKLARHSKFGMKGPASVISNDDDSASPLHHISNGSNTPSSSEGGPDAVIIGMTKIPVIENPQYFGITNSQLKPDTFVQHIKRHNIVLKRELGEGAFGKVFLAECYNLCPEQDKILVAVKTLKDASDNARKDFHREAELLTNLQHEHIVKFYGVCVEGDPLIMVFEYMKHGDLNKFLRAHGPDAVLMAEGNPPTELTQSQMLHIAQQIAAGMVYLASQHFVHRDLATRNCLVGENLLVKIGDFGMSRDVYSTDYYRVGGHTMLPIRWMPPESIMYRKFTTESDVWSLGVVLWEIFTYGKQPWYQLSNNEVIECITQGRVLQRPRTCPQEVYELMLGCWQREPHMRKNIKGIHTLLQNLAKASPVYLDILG
Chain of Activated CDC42 kinase 1 (Homo sapiens) (Q07912 whole entry, looked up): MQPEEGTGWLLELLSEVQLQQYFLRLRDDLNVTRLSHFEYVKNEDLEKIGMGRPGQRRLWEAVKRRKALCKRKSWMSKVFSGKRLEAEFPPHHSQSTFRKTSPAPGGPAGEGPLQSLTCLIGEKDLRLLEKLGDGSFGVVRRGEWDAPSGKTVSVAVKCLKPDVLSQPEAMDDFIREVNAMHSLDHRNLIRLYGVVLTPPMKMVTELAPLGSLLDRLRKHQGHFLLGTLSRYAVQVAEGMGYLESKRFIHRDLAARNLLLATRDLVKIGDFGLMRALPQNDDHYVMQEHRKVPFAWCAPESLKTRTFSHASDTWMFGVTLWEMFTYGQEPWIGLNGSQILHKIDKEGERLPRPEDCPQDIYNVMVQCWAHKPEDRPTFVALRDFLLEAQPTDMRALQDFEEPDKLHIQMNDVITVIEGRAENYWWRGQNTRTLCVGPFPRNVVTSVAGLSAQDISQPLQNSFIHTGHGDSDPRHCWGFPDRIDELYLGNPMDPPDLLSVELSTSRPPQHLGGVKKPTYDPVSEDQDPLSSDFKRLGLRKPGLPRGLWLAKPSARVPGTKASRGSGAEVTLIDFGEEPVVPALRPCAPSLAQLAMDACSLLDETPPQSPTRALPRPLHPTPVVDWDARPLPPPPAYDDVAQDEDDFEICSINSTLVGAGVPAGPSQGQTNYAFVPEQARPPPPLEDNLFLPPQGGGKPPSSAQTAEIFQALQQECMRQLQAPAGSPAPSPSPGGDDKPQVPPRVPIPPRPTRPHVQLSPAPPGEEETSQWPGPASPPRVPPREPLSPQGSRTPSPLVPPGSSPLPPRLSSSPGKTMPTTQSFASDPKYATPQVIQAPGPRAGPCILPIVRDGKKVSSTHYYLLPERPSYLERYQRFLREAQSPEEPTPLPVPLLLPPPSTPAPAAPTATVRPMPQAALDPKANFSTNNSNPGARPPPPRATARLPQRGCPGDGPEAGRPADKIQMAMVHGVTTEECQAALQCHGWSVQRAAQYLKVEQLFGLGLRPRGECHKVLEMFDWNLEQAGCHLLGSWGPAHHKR

SMILES	inhibition [1]	inhibition [2]	inhibition [3]	inhibition [4]	inhibition [5]	inhibition [6]	inhibition [7]	inhibition [8]	inhibition [9]	inhibition [10]	inhibition [11]	inhibition [12]	inhibition [13]	inhibition [14]	inhibition [15]	inhibition [16]	inhibition [17]	inhibition [18]	inhibition [19]	inhibition [20]
COC(=O)Nc1nc2cc(Oc3ccc(NC(=O)Nc4cccc(Br)c4)cc3)ccc2[nH]1	0.53%	4.37%	3.43%	31.3%	54%	3.04%	8.8%	0.29%	0.1%	28.4%	55.6%	19.7%	32.5%	20.9%	38.8%	2.73%	4.17%	0.49%	8.12%	0.95%
Cc1ccc(C(=O)NC2CC2)cc1-c1ccc2[nH]ncc2c1	-0.05%	-3.67%	-3.15%	0.34%	3.3%	-1.01%	4.02%	-0.76%	2.48%	1.88%	-1.16%	-1.91%	-0.53%	-1.71%	0.33%	-2.22%	0.71%	0.52%	-6.13%	-3.2%
CN1CCN(C(=O)c2ccc(NC(=O)Nc3ccc(N(C)c4ccnc(Nc5ccc(CS(C)(=O)=O)cc5)n4)cc3)cc2)CC1	-2.49%	10.1%	37.1%	33.2%	67.1%	46.2%		8.52%	61%	7.78%	51%	5.61%	31.5%	9.24%	36.9%	33.8%	70.1%	-4.74%	8.24%	84.3%
NC(=O)c1cccc(Nc2nccc(Nc3cccc(F)c3)n2)c1	-2.49%	6.51%	34.3%	1.74%	10.1%	6.18%	44.3%	2.29%	22.2%	1.89%	2.65%	1.46%	14.8%	-1.62%	5.94%	6.53%	29%	3.52%	6.29%	14.9%
CCS(=O)(=O)c1ccc(OC)c(Nc2ncc(-c3cccc(OC)c3)o2)c1	-2.39%	8.3%	35.5%	3.35%	16.1%	49%	90.6%	2.52%	15.3%	7.51%	30.9%	7.72%	43.5%	11.7%	49.3%	14.5%	53.4%	-5.06%	7.02%	4.52%
Cc1ccc2c(-c3ccnc(Nc4cccc(C(F)(F)F)c4)n3)c(-c3ccccc3)nn2n1	-5.34%	8.8%	38.3%	3.55%	8.11%	2.78%	19.5%	0.98%	2.35%	1.79%	7.09%	4.09%	5.15%	2.41%	5.05%	6.16%	17.2%	-1.28%	10.6%	1.82%
COc1cc(/C=N/Nc2ncnc3c2cnn3C(C)C)ccc1O	35.4%	3.27%	13.6%	0.88%	12.2%	1.37%	7.79%	0.51%	5.5%	1.66%	8.39%	4.28%	31.4%	3.32%	29.1%	3.5%	14.1%	0.13%	2.81%	3.73%
